SMILES strings stand for the structures. Values joined by “and” are separate entries in the source; they are usually repeats but may differ in a detail not shown here. Equal values may be shown once. The panel holds about 83,000 compounds, 20% with a hit somewhere; the sample as a whole holds those more often.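 Step 1: grow cells in 96-well plates. Step 2: add test compound at a single concentration. Step 3: incubate 48 h. Step 4: record percent growth.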 Active and inactive are the calls of the source.

In this experiment the test system is RPMI-8226 leukemia. In words: NCI-60 one-dose screen, 48 h (100 = growth as untreated, 0 = no growth, -100 = all killed). As to conditions: 10 µM. As for the experimental part:
Growth inhibition of the RPMI-8226 human tumor cell line is measured as a screen for anti-cancer activity. Cells are grown in 96 well plates and exposed to the test compound for 48 hours. Compounds are tested at a single concentration, which is 10^-5 M for most compounds. The reported endpoint is percent growth (GI% or GIPRCNT), where numbers from 0 - 100% represent growth inhibition, and numbers from -100% - 0 represent cell death. For example, a value of 40 represents 60% growth inhibition. A value of 0 means no net growth occurred over the course of the experiment. A value of -40 indicates 40% of cells at the beginning of the experiment died by the end of the experiment. A value of -100 means all cells are dead at the end of the experiment.
NCI-60 Human Tumor Cell Lines Screen was performed using the standard one-dose NCI protocol, which is described in more detail at https://dtp.cancer.gov/discovery_development/nci-60/default.htm.
Compounds with GIPRCNT values below 10 were considered active. Activity score was based on GIPRCNT using the following formula: […]
Score is 0 for GIPRCNT values of 100 or above, 50 for GIPRCNT values of 0, and 100 for GIPRCNT values of -100.
With `COC(C(=O)C(O)C(C)O)C1Cc2cc3cc(OC4CC(OC(C)=O)C(OC5CC(O)C(OC)C(C)O5)C(C)O4)cc(O)c3c(O)c2C(=O)C1OC1CC(OC2CC(OC3CC(C)(O)C(OC(=O)C(C)C)C(C)O3)C(O)C(C)O2)C(O)C(C)O1` (stereo not given), the growth is -32.4% (active).

Regarding `O=C(CBr)Nc1ccc(Cl)cc1`, the growth is 73.4% (inactive).

In the case of `C#CC1(O)CCC(C(C)(C)C)CC1` (stereo not given), the growth was 102% (inactive).

For the compound `COC12c3c(C)cc(O)c4c(=O)occ(c34)C(=O)C1C13COC(=O)c4c(O)cc(C)c(c41)C(=O)C2C3OC(C)=O` (stereo not given), the growth was 90.6% (inactive).

Take `[Cl][Hg][c]1ccc(Cl)s1`: the growth was 18.5% (inactive).

As to `Cc1cc([N+](=O)[O-])c2ccccc2[n+]1[O-]`, the growth was -23.6% (active) and -42.3% (active).

On to `CC(=O)[O][Hg][c]1c(C)c(C)cc(C)c1C`, for which the growth was 7.45% (active).

Take `COc1cc(/C=C/[N+](=O)[O-])cc(Br)c1OC`: the growth was -15.7% (active).

Consider `O=[P+](O)c1ccccc1`, for which the growth was 98.6% (inactive).

As to `CC(=O)Nc1c2sscc-2n(C)c1=O`, the growth was -51.8% (active).

With `[Cl][Sn]([c]1ccccc1)([c]1ccccc1)[c]1ccccc1`, the growth is -28% (active).

As for `O=[N+]([O-])/C=C/c1ccc(Cl)cc1[N+](=O)[O-]`, the growth is -11.3% (active).

Turning to `C/C1=C\[C@H](C)C[C@H](C)OC(=O)C[C@H](c2ccc(O)cc2)NC(=O)[C@@H](Cc2c(Br)[nH]c3ccccc23)N(C)C(=O)[C@H](C)NC(=O)[C@@H](C)C1`, the growth was -56.9% (active).

As to `Oc1ccccc1-c1ccccc1`, the growth is 98.7% (inactive) and 93.2% (inactive).

On to `CC/C(=C/c1ccc(OC)cc1OC)[N+](=O)[O-]`, for which the growth was -7.24% (active).

On to `CC/C(=C/c1ccc(OC)cc1)[N+](=O)[O-]`, for which the growth was -8.7% (active).

For the compound `COc1cc(/C=C\[N+](=O)[O-])ccc1O`, the growth was -14.8% (active) and 27.5% (inactive).

Turning to `O=C1CCC(=O)N1SC(Cl)(Cl)Cl`, the growth was 108% (inactive).

Consider `O=[N+]([O-])c1ccc(N(CCO)CCO)c2c1no[n+]2[O-]`, for which the growth was -53.7% (active).

With `O=[N+]([O-])c1ccc(Br)c([N+](=O)[O-])c1`, the growth is 102% (inactive).

Regarding `COc1cc([N+](=O)[O-])c2ncccc2c1[N+](=O)[O-]`, the growth is 45.8% (inactive).

Regarding `O=C(CCl)Nc1ccc(Cl)cc1`, the growth was 60.4% (inactive).

In the case of `[O-][n+]1ccccc1S`, the growth was 5.89% (active).

Take `Cc1ccc(C(=O)C2C(c3ccccc3)N2C2CCCCC2)cc1` (stereo not given): the growth is 78.5% (inactive) and 94.1% (inactive).

As to `Oc1c(I)cc(I)cc1I`, the growth was 94% (inactive).

`CC1CCC2(OC1)OC1C(O)C3C4CCC5CC(OC6OC(CO)C(OC7OC(CO)C(O)C(OC8OCC(O)C(O)C8O)C7OC7OC(CO)C(O)C(OC8OC(CO)C(O)C(O)C8O)C7O)C(O)C6O)C(O)CC5(C)C4CCC3(C)C1C2C` (stereo not given): the growth was -47.1% (active).

For the compound `COc1ccccc1[As]=[As]c1ccccc1OC` (stereo not given), the growth was -15.1% (active).

With `CS(=N)(=O)CCC(N)C(=O)O` (stereo not given), the growth was 107% (inactive).

`NC(=O)c1cc([N+](=O)[O-])c(Cl)c([N+](=O)[O-])c1Cl`: the growth was 9.48% (active).

Turning to `COC1CC2C=C(C)/C=C/C=C/C(=O)NC(c3ccccc3)C/C=C/CCC(O)CC(=O)C2=C1O` (stereo not given), the growth was -40.8% (active).

With `COc1cc([C@@H]2c3cc4c(c(O)c3C[C@H]3COC(=O)[C@@H]32)OCO4)cc(OC)c1OC`, the growth is -53.3% (active).

Take `O=[N+]([O-])c1ccc(N2CCOCC2)c2c1no[n+]2[O-]`: the growth was -7.12% (active).

On to `O=[N+]([O-])c1cc[n+]([O-])c2ccccc12`, for which the growth is -7.21% (active).

With `CCOP(=O)(OCC)C(O)c1ccccc1Cl` (stereo not given), the growth is 102% (inactive).

Consider `CC12OOC(c3ccccc31)c1c2ccc2ccccc12` (stereo not given), for which the growth was -33.8% (active).

As for `COc1cc2c(c(OC)c1OC)-c1ccc(O)c(=O)cc1[C@@H](NC(C)=O)CC2`, the growth was 40.9% (inactive).

For the compound `CC(C)(C)OOC(=O)/C=C\C(=O)OOC(C)(C)C`, the growth is 112% (inactive).

Consider `CC(C)C1(NC(=O)C2CC3c4cccc5[nH]cc(c45)CC3N(C)C2)OC2(O)C3CCCN3C(=O)C(Cc3ccccc3)N2C1=O` (stereo not given), for which the growth is 108% (inactive).

With `COC(=O)C1C(O)C(C)C(O)C(C)/C=C\C=C(C)C(=O)Nc2c(C)c(OC(C)=O)c3c(c2O)C(=O)C(C)=C2OCOC(=C23)C(C)=CC(C)(O)C(O)C(C)C1O` (stereo not given), the growth was 95.3% (inactive).

Consider `C=C1C(=O)O[C@@H]2C[C@@H](C)[C@@H]3C=CC(=O)[C@@]3(C)[C@@H](O)[C@H]12`, for which the growth is -52.3% (active).

(Values after PubChem BioAssay (NCI).)
